Laboratory results: PubChem BioAssay (NCI)
This is part of a sample that, as a whole, favours compounds with a hit. Of some 83,000 tested, about 20% had one in any assay.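 Step 1: grow cells in 96-well plates. Step 2: add test compound at a single concentration. Step 3: incubate 48 h. Step 4: record percent growth.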 Unmarked numbers belong to inactive results. The source made the active and inactive calls. The calls were made as follows: active = growth percent below 10; inactive = the rest.

tested on: CAKI-1 renal; test: NCI-60 one-dose screen, 48 h (100 = growth as untreated, 0 = no growth, -100 = all killed); conditions: 10 µM unless noted

SMILES | growth
O=C1/C(=C/c2ccc(F)cc2)CN(C(=O)CCN2CCC(=NO)CC2)C/C1=C\c1ccc(F)cc1 | -46.4% (active)
CC/C=C\C[C@H](O)C/C=C1/C(=O)C=C[C@@H]1C/C=C\CCCC(N)=O | 11.3%
CC/C=C\C[C@H](F)C/C=C1/C(=O)C=C[C@@H]1C/C=C\CCCC(=O)OC | 9.44% (active)
Nc1nc2c(c3ncccc13)C(c1ccc(Cl)c(Cl)c1)Cc1ncccc1-2 (stereo unspecified) | 30.9%
Cn1c(=O)c2c(ncn2CC[N+](C)(C)C)n(C)c1=O | 102%
O=C(O)c1cccc2c1-c1ccccc1C2=O | 65.1%
CCOC(=O)C(C#N)C1CCCCC1 (stereo unspecified) | 75.5%
CCCCNP1(NCCCC)=NP(NCCCC)(NCCCC)=NP(NCCCC)(NCCCC)=NP(NCCCC)(NCCCC)=N1 | 64.4%
CC(=O)C1=C(O)C=C2Oc3c(C(=O)/C=C/c4cc(C(F)(F)F)cc(C(F)(F)F)c4)c(O)c(C)c(O)c3[C@]2(C)C1=O | 5.35% (active)
COc1ccc(OCC(=O)Nc2ccc(-c3nc4ccccc4s3)cc2C)cc1 | 78.4%
CCCCCCCCCC(=O)Oc1ccc(/C(=C(/C)c2ccccc2)c2ccc(OCCN3CCCC3)cc2)cc1 | 1.34% (active)
COc1cccc(-c2nc3sccn3c2-c2ccnc(NCCCNS(=O)(=O)c3ccc(Cl)cc3)c2)c1 | 32.6%
CC/C=C\C[C@H](O)C/C=C1/C(=O)C=C[C@@H]1C/C=C\CCCC(=O)NC | 4.85% (active)
COc1cccc(/C=C\C(=O)c2ccccc2)c1 | 66.6%
C=C1CC2(OC1=O)C(=O)Nc1ccccc12 (stereo unspecified) | 31.5%
Cc1ccc2c(c1)C(=O)/C(=C/c1ccc(OCC(=O)c3ccccc3)cc1)O2 | 103%
CCN(C(=O)CN1CCN(c2cc3c(cc2F)c(=O)c(C(=O)O)cn3C2CC2)CC1)c1nc(-c2ccc(OC)cc2)cs1 | 75.7%
CS(CCCCN=C=S)=NC(=O)c1c(F)c(F)c(F)c(F)c1F (stereo unspecified) | 71.3%
Cc1ccccc1CCO | 100%

SMILES | growth
O=C(O)c1c([N+](=O)[O-])cnc2ccccc12 | 98%
CC(=O)C1=C(O)C=C2Oc3c(C(=O)/C=C/c4cc(Cl)cc(Cl)c4)c(O)c(C)c(O)c3[C@]2(C)C1=O | 2.74% (active)
COc1cc(NC(N)=NCC(C)(C)COc2ccc(C(F)(F)F)cc2)cnc1C#N | 62.8%
CC1=CC(=O)CC(C)(C)[C@@]1(O)/C=C/[C@@H](C)O | 97.2%
OC(c1cc(-c2ccccc2)nc2ccc(Cl)cc12)C1CCCCN1 (stereo unspecified) | 34.3%
CCC(=O)OCc1cccc(OC)c1 | 73.6%
CCCCCCCCCCCCCC(=O)C(C)N (stereo unspecified) | 77.6%
CC1=C(C)C(=O)OC([C@](C)(O)[C@]2(O)CC[C@@]3(O)[C@@H]4C[C@H]5O[C@]56CC=CC(=O)[C@]6(C)[C@H]4CC[C@]23COC(=O)c2ccc(C)o2)C1 (stereo partly specified) | -87.2% (active)
C=C1CC[C@@H]2[C@](C)(COC(C)=O)[C@H](OC(C)=O)CC[C@@]2(C)[C@@H]1CC(Nc1ccc(S(=O)(=O)Nc2ccc(Cl)nn2)cc1)C1=CCOC1=O (stereo partly specified) | 31.8%
CC(C)[C@H]1COC(=O)N1[C@@H]1C(=O)N([C@@H](CCC(=O)N2CCN(C3CCCC3)CC2)C(=O)N[C@@H]2CCCc3ccccc32)[C@@H]1/C=C/c1cccc(Br)c1 | 62.5%
Cc1cc(Cl)ccc1Nc1nc(C(F)(F)F)ccc1C(=O)N/N=C/c1ccc(F)cc1 | 9.97% (active)
Cn1c(=O)c2[nH]c(C(O)C(O)C(O)C(O)CO)nc2n(C)c1=O (stereo unspecified) | 102%
C(=N\Nc1ccccn1)/c1ccccn1 | 10.5%
COc1cccc(-c2cn3c(ccc4ccccc43)n2)c1 | 32.4%
COc1ccc2c(c1)C(=O)/C(=C/c1cccc(OCC(=O)Nc3nc4c(s3)CCCC4)c1)O2 | -83.5% (active)
c1ccc(-c2nc(N3CCOCC3)c3c4c(sc3n2)CCCCC4)nc1 | 46.2%
COc1ccc(-c2cn3c(ccc4ccccc43)n2)cc1 | 92.7%
COc1cc(OC)c(/C=C/C(=O)c2c(OC)cc(OC)cc2OC)c(OC)c1 | 7.16% (active)
COc1ccc(-c2cc(-c3ccc(N(C)C)cc3)nc(NC(=O)c3ccncc3)n2)cc1 | 95%

tested on: A498 renal; test: as above; conditions: 10 µM unless noted

SMILES | growth
O=C1/C(=C/c2ccc(F)cc2)CN(C(=O)CCN2CCC(=NO)CC2)C/C1=C\c1ccc(F)cc1 | 24.9%
CC/C=C\C[C@H](O)C/C=C1/C(=O)C=C[C@@H]1C/C=C\CCCC(N)=O | 54.6%
CC/C=C\C[C@H](F)C/C=C1/C(=O)C=C[C@@H]1C/C=C\CCCC(=O)OC | 84.8%
Nc1nc2c(c3ncccc13)C(c1ccc(Cl)c(Cl)c1)Cc1ncccc1-2 (stereo unspecified) | -13.5% (active)
Cn1c(=O)c2c(ncn2CC[N+](C)(C)C)n(C)c1=O | 115%
O=C(O)c1cccc2c1-c1ccccc1C2=O | 96.1%
CCOC(=O)C(C#N)C1CCCCC1 (stereo unspecified) | 117%
CCCCNP1(NCCCC)=NP(NCCCC)(NCCCC)=NP(NCCCC)(NCCCC)=NP(NCCCC)(NCCCC)=N1 | 4.56% (active)
CC(=O)C1=C(O)C=C2Oc3c(C(=O)/C=C/c4cc(C(F)(F)F)cc(C(F)(F)F)c4)c(O)c(C)c(O)c3[C@]2(C)C1=O | -87.7% (active)
COc1ccc(OCC(=O)Nc2ccc(-c3nc4ccccc4s3)cc2C)cc1 | 101%
CCCCCCCCCC(=O)Oc1ccc(/C(=C(/C)c2ccccc2)c2ccc(OCCN3CCCC3)cc2)cc1 | 1.68% (active)
COc1cccc(-c2nc3sccn3c2-c2ccnc(NCCCNS(=O)(=O)c3ccc(Cl)cc3)c2)c1 | 38.7%
CC/C=C\C[C@H](O)C/C=C1/C(=O)C=C[C@@H]1C/C=C\CCCC(=O)NC | 56.1%
COc1cccc(/C=C\C(=O)c2ccccc2)c1 | 93.8%
C=C1CC2(OC1=O)C(=O)Nc1ccccc12 (stereo unspecified) | 72.8%
Cc1ccc2c(c1)C(=O)/C(=C/c1ccc(OCC(=O)c3ccccc3)cc1)O2 | 98.3%
CCN(C(=O)CN1CCN(c2cc3c(cc2F)c(=O)c(C(=O)O)cn3C2CC2)CC1)c1nc(-c2ccc(OC)cc2)cs1 | 66.6%
CS(CCCCN=C=S)=NC(=O)c1c(F)c(F)c(F)c(F)c1F (stereo unspecified) | 112%
Cc1ccccc1CCO | 96.5%

SMILES | growth
O=C(O)c1c([N+](=O)[O-])cnc2ccccc12 | 118%
CC(=O)C1=C(O)C=C2Oc3c(C(=O)/C=C/c4cc(Cl)cc(Cl)c4)c(O)c(C)c(O)c3[C@]2(C)C1=O | -57.7% (active)
COc1cc(NC(N)=NCC(C)(C)COc2ccc(C(F)(F)F)cc2)cnc1C#N | 45.9%
CC1=CC(=O)CC(C)(C)[C@@]1(O)/C=C/[C@@H](C)O | 94.1%
OC(c1cc(-c2ccccc2)nc2ccc(Cl)cc12)C1CCCCN1 (stereo unspecified) | 64.6%
CCC(=O)OCc1cccc(OC)c1 | 102%
CCCCCCCCCCCCCC(=O)C(C)N (stereo unspecified) | 11.3%
CC1=C(C)C(=O)OC([C@](C)(O)[C@]2(O)CC[C@@]3(O)[C@@H]4C[C@H]5O[C@]56CC=CC(=O)[C@]6(C)[C@H]4CC[C@]23COC(=O)c2ccc(C)o2)C1 (stereo partly specified) | -78.3% (active)
C=C1CC[C@@H]2[C@](C)(COC(C)=O)[C@H](OC(C)=O)CC[C@@]2(C)[C@@H]1CC(Nc1ccc(S(=O)(=O)Nc2ccc(Cl)nn2)cc1)C1=CCOC1=O (stereo partly specified) | 89%
CC(C)[C@H]1COC(=O)N1[C@@H]1C(=O)N([C@@H](CCC(=O)N2CCN(C3CCCC3)CC2)C(=O)N[C@@H]2CCCc3ccccc32)[C@@H]1/C=C/c1cccc(Br)c1 | 0.642% (active)
Cc1cc(Cl)ccc1Nc1nc(C(F)(F)F)ccc1C(=O)N/N=C/c1ccc(F)cc1 | 8.05% (active)
Cn1c(=O)c2[nH]c(C(O)C(O)C(O)C(O)CO)nc2n(C)c1=O (stereo unspecified) | 106%
C(=N\Nc1ccccn1)/c1ccccn1 | 22.4%
COc1cccc(-c2cn3c(ccc4ccccc43)n2)c1 | -3.78% (active)
COc1ccc2c(c1)C(=O)/C(=C/c1cccc(OCC(=O)Nc3nc4c(s3)CCCC4)c1)O2 | 92%
c1ccc(-c2nc(N3CCOCC3)c3c4c(sc3n2)CCCCC4)nc1 | 9.92% (active)
COc1ccc(-c2cn3c(ccc4ccccc43)n2)cc1 | 116%
COc1cc(OC)c(/C=C/C(=O)c2c(OC)cc(OC)cc2OC)c(OC)c1 | 7.18% (active)
COc1ccc(-c2cc(-c3ccc(N(C)C)cc3)nc(NC(=O)c3ccncc3)n2)cc1 | 76.5%
